Sampled rows, rich in hits. Any-hit rate of the full collection: about 21%.
Shiga inhibitor: blocks Shiga toxin action in Vero cells | Vero cells, Shiga toxin protein synthesis inhibition reporter | inhibition, % at 38.7 µM | actives 9.2% (n = 290,000) | AID 2315; in the data active = inhibition mostly above about 28%, no sharp cut-off; inactive = mostly below about 43%; also: 0% is about no effect
Pf growth 48h: inhibits P. falciparum growth in the first generation, 48 h | P. falciparum luciferase growth in erythrocytes, 48 h | Potency, µM (highest dose often 28.7 µM), inactives show at the top dose activity change, negative = inhibition, hits mostly inhibitors | actives 5.9% (n = 310,000) | AID 504832; also: potency is read from the fitted curve at half-maximal effect; % is scaled to controls: 0 for no effect and ±100 for the full control effect
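Luciferase-expressing P. falciparum in infected erythrocytes (2% hematocrit, 0.1% parasitemia final) in RPMI 1640/0.5% Albumax were exposed to compound for 48 hours at 37 C, 5% CO2; growth read as luminescence.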
HCV inh: inhibitors of hepatitis C virus infection; actives 3.4% (n = 340,000); Huh7.5.1 HCVcc-Cre infection, luciferase reporter, 44 h; Potency, µM (highest dose often 41.8 µM), inactives show top-dose activity change, negative = inhibition, hits mostly inhibitors; also: potency is read from the fitted curve at half-maximal effect; % is scaled to controls: 0 for no effect and ±100 for the full control effect
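Compounds are dispensed onto cells plated 4 h earlier at 1,000 per well, with HCVcc-Cre virus (about 0.5 moi) added next. Following 44 h of culture, luminescent signal is measured for 15 sec after 15 min with substrate at room temperature.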
Pf growth 96h: inhibits malaria parasite growth, 96 h; AID 504834; Potency, µM (titrated, usually from 28.7 µM), without a hit: at the top dose activity change, negative = inhibition, usual class: inhibitors; actives 6.9% (n = 320,000); P. falciparum luciferase reporter growth, 96 h; also: potency is read from the fitted curve at half-maximal effect; % is scaled to controls: 0 for no effect and ±100 for the full control effect
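Readout is luminescence from an integrated firefly luciferase in P. falciparum. Red cells, 2% hematocrit and 0.05% parasitemia final, were cultured with compound through two parasite generations (96 hours) at 37 C, 5% CO2.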
Cycloheximide cs: counter-screen hit for Shiga toxin inhibitors, cycloheximide; cell reporter, cycloheximide protein synthesis inhibition counterscreen; max response, %; actives 12% (n = 300,000); AID 2314; in the data active = max response mostly above about 13%, no sharp cut-off; inactive = mostly below about 14%; also: read at 38.3 µM for the half of the compounds with a filed dose; 0% is about no effect
AMA1 RON2 block: inhibitors of Plasmodium falciparum AMA1-RON2 interaction; AlphaScreen AMA1-biotinylated RON2 peptide binding; Potency, µM (series often up to 58.2 µM), inactives show at the highest dose activity change, negative = inhibition, most hits filed as inhibitors; actives 0.2% (n = 360,000);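 also: potency is read from the fitted curve at half-maximal effect; 0% = vehicle wells and -100% = peptide control; nearly all actives have a fitted effect of over 45% in size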
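AMA1 (3D7) with his tag at 25 nM final met compounds first, then biotinylated RON2 peptide at 25 nM; detection used donor plus acceptor beads, 10 µg/mL apiece, read by AlphaScreen after 30 min at room temperature.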
Active calls of the source: *; ? = inconclusive; / = no result shown; [ ] = remark or other dose. Unless noted, calls follow the shape of the dose curve; as a rule, active = well fitted curve in the direction sought with a large enough effect; inconclusive = small, poorly fitted or top-dose-only effect, or another doubt; inactive = no such curve, though single readings can be large; an effect the other way counts as inactive or inconclusive.

SMILES	Shiga inhibitor	Pf growth 48h	HCV inh	Pf growth 96h	Cycloheximide cs	AMA1 RON2 block
C=CCN(CC(O)c1cccc([N+](=O)[O-])c1)C(C)CCc1ccccc1 (stereo not given)	12	1.5µM*	7%	?	9	-28%
N#Cc1nc(-c2ccco2)oc1NCCc1ccccc1	27*	-4%	?	-6%	28*	-7%
CN(CC(=O)NCCc1ccccc1)S(=O)(=O)c1ccc(Br)cc1	-22	-6%	13%	?	8	1%
COc1ccc(CCNC(=O)CCSc2nc(-c3ccco3)cc(C(F)(F)F)n2)cc1	-3	?	?	-27%	-1	-8%
CCC(CC)C(=O)Nc1cccc(C(=O)NCCc2ccccc2)c1	105*	12%	-10%	15%	19*	-2%
Cc1ccc(/C=C/C(=O)Nn2cnnc2)cc1	9	/	12%	8%	-2	6%
COc1cc(NC(=O)c2ccc(C(C)(C)C)cc2)c(OC)cc1NC(=O)CN1CCCCC1	20	6.6µM*	-9%	-3%	20	-11%
CCOC(=O)N1CCN(C(=O)C2CCN(Cc3cccc(OCc4ccccc4)c3)CC2)CC1	-8	5%	-25%	4.7µM*	-2	-11%
COc1ccc2nc(NC3=NCCN3)sc2c1	28*	323%	15%	337%	55*	-9%
COc1ccc(/C(C)=N/NC(=O)CNC(=O)/C=C\c2ccccc2OC)c(OC)c1	31*	?	8%	-13%	14*	19%
O=C(Nc1nc2c(F)cc(F)cc2s1)c1ccccn1	95*	122%	10µM*	?	35*	56%
CCc1sc(C(=O)NCc2ccccc2)cc1C	35	46%	-7%	20%	9	4%
Cc1ccc(O)c(C2=Nc3ccccc3N=C(c3ccco3)C2)c1	23	?	-11%	?	24*	4%
COc1cc(Cl)c(C)cc1NC(=O)c1cc(S(=O)(=O)N(C)C)ccc1N1CCCC1	-9	4.7µM*	?	2.3µM*	-2	-10%[11.6 µM]
C[C@]12c3[nH]c4ccc(Cl)cc4c3CCN1C(=O)[C@@H](CC(=O)NCCCn1ccnc1)C[C@@H]2C(=O)N1CCCCC1	/	/	?	/	/	-10%
COc1ccc(S(=O)(=O)N2CCN(CC(=O)N3CCc4ccccc4C3)CC2)cc1OC	/	?	?	9.3µM*	/	-1%
Cc1noc(C)c1N=Nc1ccccc1C(=O)O	-11	4%	15%	15%	-4	-13%
c1ccc(-c2nc(-c3ccc(-c4ccon4)s3)no2)cc1	61*	353%	23%	107%	34*	-26%
NNc1nc2ccc(F)cc2s1	136*	51%	10%	-1%	78*	17%
CCOc1ccc(S(=O)(=O)N(CC)CC)cc1NC(=O)c1ccc(N2CCCC2=O)cc1	-1	10µM*	?	?	-2	5%
C=CCN1CC[C@]23c4c5ccc(O)c4OC2C(O)CC[C@@]3(O)[C@H]1C5 (stereo not given in full)	/	/	-15%	/	/	9%
CCN(Cc1ccncc1)Cc1cn[nH]c1-c1ccc(OC)cc1F	-2	-12%	?	?	6	-9%
Cc1nnc(SC(C)C(=O)Nc2ccc(S(=O)(=O)N3CCCCCC3)cc2)s1 (stereo not given)	-14	12µM*	-13%	/	-3	4%
C=CCc1cc(Cl)ccc1OCCCNC(C)C	-9	?	?	23%	10	-4%
Cn1c(-n2cccc2)c(-c2c(-c3ccccc3)[nH]c3c2c(=O)[nH]c(=O)n3C)c(=O)[nH]c1=O	/	-13%	/	16%	/	/
SMILES	Shiga inhibitor	Pf growth 48h	HCV inh	Pf growth 96h	Cycloheximide cs	AMA1 RON2 block
COc1ccc(OC)c(C2=Nn3c(nnc3-c3cc(OC)ccc3OC)SC2)c1	-5	/	/	/	12	/
CC(C)(C)n1nnnc1C(c1cccs1)N(Cc1cccnc1)Cc1ccco1 (stereo not given)	-2	10µM*	-18%	7.4µM*	1	0%
CC(C)(C)c1ccc(SCCc2ccccn2)cc1	89*	176%	-2%	190%	40*	21%
CC(C)N(CCn1c(SCC(=O)Nc2cccnc2Cl)nc2ccccc2c1=O)C(C)C	/	?	?	5.9µM*	/	-1%
CCCCCCCCCCCC	31	/	/	/	-6	/
COc1ccc(CCNC(=O)c2cnc(C)cn2)cc1	18	?	7%	?	14	-4%
Cc1ccc(-n2ncc3c2CC(C)(C)CC3NC(=O)CCc2cccnc2)cc1 (stereo not given)	-7	-11%	?	12µM*	17	-2%
O=C1OC2(CCCCC2)OC(=O)C1=CNc1ccc2c(c1)OCO2	30	-16%	7%	31%	17	-11%
CC(C)[C@@H](CO)NS(=O)(=O)c1ccc(Br)cc1F	/	/	14%	/	/	11%
CC(=O)c1ccc(S(=O)(=O)N2CCN(C(=O)c3ccc(COc4ccccc4)o3)CC2)cc1	/	?	?	?	/	-6%
COC(=O)[C@@]12CCCCN1[C@H](c1ccc(-c3cccc(Cl)c3)cc1)[C@@H]1C(=O)N(C)C(=O)[C@@H]12	/	/	15%	/	/	-3%
CN(c1ccc(C(=O)O)cc1)S(=O)(=O)c1ccccc1	-1	27%	-4%	9.3µM*	1	2%
Fc1ccccc1OCC1CCCN(Cc2nc(CC3CC3)no2)C1 (stereo not given)	-1	-15%	11%	?	2	-21%
Cc1ccc(NC(=O)CSc2ccc3nnc(-c4ccccn4)n3n2)cc1	5	?	-7%	13µM*	-2	-7%
Cc1cc(C)c(NC(=O)C2CCCN2CCO)c(C)c1 (stereo not given)	-2	7%	11%	/	-2	16%
Cc1cc(Cl)ccc1NNC(=O)c1cccs1	17	-2%	?	22%	2	20µM*
COc1cc2c(cc1OC)C(C)N(C(=O)Nc1cc(C)cc(C)c1)CC2 (stereo not given)	-9	?	-24%	?	-3	-2%
FC(F)(F)C(F)(F)C(F)(F)C(F)(F)C(F)(F)C(F)(F)C(F)(F)C(F)(F)Br	/	-10%	/	-9%	/	/
CSc1cccc(NC(=S)Nc2cc(C)ccc2C)c1	6	85%	-18%	?	7	37%
Cc1cc(N2CCC(C)CC2)nc2ccc(N3C(=O)CCC3=O)cc12	14	49%	?	24%	18*	-6%

High-throughput results: PubChem BioAssay, National Center for Advancing Translational Sciences (NCATS)
